Test [1] in a line: qHTS profiling for inhibitors of Plasmodium falciparum (3D7) proliferation (AID 743322; call rule not given here;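 note: infected erythrocytes exposed to compound for 72 h before lysis; 100% = DMSO vehicle wells and 0% = 0.29 µM artemisinin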). The conditions noted are these: P. falciparum 3D7 proliferation; at 28.7 µM (top of the series) unless noted. In a few lines:
(§1)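 Erythrocytes infected with P. falciparum (0.3% parasitemia, 2.5% hematocrit) incubated with compounds 72 h at 37 C, 5% CO2. Lysis with saponin/Triton buffer containing SYBR Green I, overnight at room temperature in the dark; DNA fluorescence (485/535 nm) normalised to 0.29 uM artemisinin and DMSO.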

Test [2] can be described thus: qHTS profiling for inhibitors of Plasmodium falciparum (DD2) proliferation (AID 743323; call rule not given here). As to conditions: lower = more inhibition; at 28.7 µM (top of the series) unless noted. Put shortly: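 P. falciparum Dd2-infected erythrocytes (0.3% parasitemia, 2.5% hematocrit) exposed 72 h at 37 C, 5% CO2. Lysis with SYBR Green, overnight at room temperature, fluorescence 485/535 nm; normalized to 0.29 uM artemisinin and DMSO.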

Test [3] in a line: qHTS profiling for inhibitors of Plasmodium falciparum (HB3) proliferation (AID 743324).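 Note: 100% = DMSO vehicle wells and 0% = artemisinin-treated control wells.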 The conditions noted are these: Plasmodium falciparum HB3 blood-stage proliferation; at 28.7 µM (top of the series) unless noted. In a few lines:
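P. falciparum HB3 grown in erythrocytes (0.3% parasitemia, 2.5% hematocrit final) with compound for 72 h at 37 C, 5% CO2. Parasite DNA detected by SYBR Green after saponin/triton lysis overnight; normalized to 0.29 uM artemisinin and DMSO.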

Test [4] can be described thus: qHTS profiling of the MIPE4 collection as inhibitors of Plasmodium falciparum (3D7) proliferation (AID 743344; call rule not given here;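 note: scaled between DMSO vehicle wells and 0.29 µM artemisinin as full inhibition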). As to conditions: P. falciparum 3D7 in erythrocytes, SYBR Green DNA fluorescence, 72 h; at 28.5 µM (top of the series) unless noted. In a few lines: as §1
A short description of test [5]: qHTS profiling of the MIPE4 collection as inhibitors of Plasmodium falciparum (DD2) proliferation (AID 743345; call rule not given here). As to conditions: P. falciparum Dd2 in erythrocytes, SYBR Green DNA, 72 h; at 28.5 µM (top of the series) unless noted. Put shortly:
as §1

A short description of test [6]: qHTS profiling of the MIPE4 collection as inhibitors of Plasmodium falciparum (DD2) proliferation (Rep 2) (AID 743346; call rule not given here). The conditions noted are these: P. falciparum Dd2 in erythrocytes, SYBR Green DNA, 72 h; at 28.5 µM (top of the series) unless noted. In a few lines:
as §1

The nature of test [7]: High-throughput drug toxicity screening in the BPDCN cell line Gen2.2 (AID 1224824; call rule not given here;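 note: cells exposed to compounds for 48 h before reading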). The conditions noted are these: Gen2.2 BPDCN cells; at 45.8 µM (top of the series) unless noted. In a few lines:
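Seed 500 exponentially growing Gen2.2 cells/well; add compounds by pin tool; incubate 48 h, 37 °C, 5% CO2; add CellTiter-Glo, 15 min RT; read luminescence. % activity vs DMSO (100%) and bortezomib (0%).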

The nature of test [8]: High-throughput drug toxicity screening in the BPDCN cell line Cal-1 (AID 1224825; call rule not given here). The conditions noted are these: Cal-1 BPDCN cell viability, qHTS; at 45.8 µM (top of the series) unless noted. Put shortly: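 500 Cal-1 cells/well, RPMI + glutamine + 10% FBS (phenol red-free); cpd added by pin tool; 48 h, 37C, 5% CO2; CTG 15 min RT, lumi read. Normalised: DMSO 100%, bortezomib 9.2 uM 0%.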

The nature of test [9]: qHTS assay for measurement of the activity of small molecule inhibitors on Zika virus induced Caspase-3 activity in human iPSC derived neural progenitor cells (hNPCs) (AID 1224857). Note: nearly all actives have a fitted effect of over 65% in size. Note: potency is the fitted concentration of half-maximal effect. Put shortly:
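After overnight (16–20 h) culture at 350 cells/well, hNPCs get compound, then ZIKV 2 FFU/cell one hour later. Six hours on, Caspase-Glo 3/7 is added and luminescence measured.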

A short description of test [10]: qHTS assay for measurement of the activity of small molecule inhibitors on Zika virus induced Caspase-3 activity in human astrocytoma cells (AID 1224859). Note: potency is the fitted concentration of half-maximal effect. Put shortly: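 Inhibition of Zika-induced caspase-3/7 activity: SNB-19 cells, 1 h compound pretreatment, ZIKV 2 FFU/cell for 6 h at 37 C, Caspase-Glo luminescence read-out.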
Test [11] in a line: qHTS Screen of the MIPE 4.0 Collection Against Ewings Sarcoma (RDES) (AID 1259252). Note: nearly all actives have a fitted effect of over 35% in size. Note: potency is the fitted concentration of half-maximal effect. In a few lines:
(§2)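 CellTiter-Glo luminescence after 48 h compound exposure (titration) gave viability; percent activity used DMSO-treated cells as no inhibition and medium-only wells as full inhibition. Cells grown in RPMI/5% FBS, dosed 4 h post-seeding.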

A short description of test [12]: qHTS Screen of the MIPE 4.0 Collection Against Ewings Sarcoma (TC71) (AID 1259253). Note: nearly all actives have a fitted effect of over 40% in size. Note: potency is the fitted concentration of half-maximal effect. Put shortly:
as §2

Test [13] is described as follows: qHTS Screen of the MIPE 4.0 Collection Against Ewings Sarcoma (EW8) (AID 1259255).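 For viability: 100% = DMSO-treated cells and 0% = medium-only wells without cells.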 Note: nearly all actives have a fitted effect of over 35% in size. Note: potency is the fitted concentration of half-maximal effect. Put shortly: as §2
Test [14] can be described thus: qHTS Screen of the MIPE 4.0 Collection Against Ewings Sarcoma (TC32) (AID 1259256). Note: nearly all actives have a fitted effect of over 45% in size. Note: potency is the fitted concentration of half-maximal effect. In a few lines:
as §2

A short description of test [15]: qHTS profiling of the MIPE4 collection as inhibitors of Plasmodium falciparum (HB3) proliferation (AID 743347; call rule not given here;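 note: plate controls were DMSO vehicle wells for no effect and artemisinin wells for full effect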). The conditions noted are these: P. falciparum HB3 in erythrocytes, SYBR Green DNA, 72 h; at 28.5 µM (top of the series) unless noted. In a few lines: as §1
A short description of test [16]: qHTS assay to identify small molecule inhibitors of chordoma cells - UCH-1 (AID 1259355). Note: % is set by controls: 0 for no effect and ±100 for the full control effect; nearly all actives have a fitted effect of over 55% in size. In a few lines:
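Seed 800 cells per well; incubate overnight at 37 C, 5% CO2. Add test compounds (15 concentrations), then the auranofin–topoisomerase-agent combination. Incubate 48hr, add CellTiter-Glo, wait 30min, read luminescence.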

The nature of test [17]: Identifying Small Molecule Inhibitors of Pancreatic Cancer Stem Cells (A2780, Spheroid) (AID 1259357).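 Note: spheroids pre-formed over 14 days in stem cell medium on hydrogel; compound exposure lasted 48 h before the ATP luminescence read; 100% = DMSO treated cells and 0% = wells without cells.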 As to conditions: Potency: A2780 spheroid viability. In a few lines: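 Spheroids grown 14 days in stem cell media on nonadherent hydrogel before screening; cells attached 4 h, then compound exposure 48 h at 37C, 5% CO2. CellTiter-Glo luminescence normalized to DMSO (no inhibition) and no-cell wells (full inhibition).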

Structures are written as SMILES. Results filed as inconclusive are left out. Active and inactive are the calls of the source. Unless noted, calls come from the whole dose curve; as a rule, active = well fitted curve in the direction sought with a large enough effect; inconclusive = small, poorly fitted or top-dose-only effect, or another doubt; inactive = no such curve, though single readings can be large; an effect the other way counts as inactive or inconclusive.

As to `O=S(=O)(N=Cc1c(O)ccc2ccccc12)c1cccs1`, the remaining parasite growth % (stronger effect = lower value) in test [1] was determined as 85.7%. This compound came in with an activity, percent of control in test [2] of 92.2%. Also, the remaining proliferation (% of control), lower = more inhibition in [3] was found to be 82.6%. The same compound registered a parasite growth, % of DMSO control in test [4] of 75.2%. Besides, the parasite growth remaining, % of DMSO control (lower = more inhibition) in test [5] amounted to 91.9%. Also, the parasite growth, % of control (lower = inhibition) in [6] was determined as 63.3%. Further, in test [7], the cell viability, % of control (lower = more cytotoxic) was found to be 98%. In test [8], the viability (% of control) came out at 45.4%. Moreover, the Potency result in test [9] and in test [10] was “inactive” in each case. Besides, the Potency in test [11] was 0.105 µM (active); in [12], 1.66 µM (active); in test [13] it was 7.43 µM (active); in test [14] it was 0.372 µM (active).

Regarding `CCn1c(-c2nonc2N)nc2c(C#CC(C)(C)O)ncc(OC[C@H]3CCCNC3)c21`, the remaining parasite growth % (stronger effect = lower value) in test [1] stood at 5.66%. For the same compound, in [3], the remaining proliferation (% of control), lower = more inhibition is 2.14%. Moreover, the parasite growth, % of DMSO control in test [4] worked out at 5.72%. Further, the parasite growth remaining, % of DMSO control (lower = more inhibition) in test [5] was found to be 11.8%. Moreover, the parasite growth, % of control (lower = inhibition) in test [6] turned out to be 13.9%. For the same compound, in test [15], the growth, % of control turned out to be 3.2%. Also, the cell viability, % of control (lower = more cytotoxic) in [7] worked out at 64.9%. In test [8], the viability (% of control) amounted to 8.62%. Moreover, the Potency result in test [9] and in test [10] was “inactive” throughout. Further, the Potency in [11] is 23.5 µM (active); in [12], 18.7 µM (active); in test [13], 23.5 µM (active); in test [14], 18.7 µM (active).

With `CCCC(CCC)C(=O)O`, the parasite growth remaining, % of DMSO control (lower = more inhibition) in test [5] worked out at 103%. In addition, the parasite growth, % of control (lower = inhibition) in [6] was found to be 148%. In addition, the growth, % of control in test [15] was 111%. Besides, in test [7], the cell viability, % of control (lower = more cytotoxic) was 83.8%. Further, the viability (% of control) in test [8] was 100%. Moreover, the Potency entry in test [9], in test [10], in test [11], in [12], in [13] and in test [14] was “inactive” in each case. In addition, the Potency result in test [16] was “inactive”.

With `CC(=O)Oc1ccccc1C(=O)O`, the parasite growth, % of DMSO control in [4] stood at 93.6%. For the same compound, the parasite growth remaining, % of DMSO control (lower = more inhibition) in test [5] worked out at 90.5%. Moreover, the parasite growth, % of control (lower = inhibition) in test [6] was 90.6%. The same compound yielded a growth, % of control in test [15] of 94.6%. The cell viability, % of control (lower = more cytotoxic) in test [7] turned out to be 125%. Besides, the viability (% of control) in test [8] stood at 135%. For the same compound, the Potency result in [9], in test [10] and in test [16] was “inactive” in each case. Besides, the Potency in test [11] was 8.33 µM (active); in test [12], 18.7 µM (active); in test [13], 20.9 µM (active); in test [14], 11.8 µM (active).

`Cc1cc(-c2ccc(CC(=O)Nc3ccc(-c4cccnc4)cc3)cc2)ccn1`: the remaining parasite growth % (stronger effect = lower value) in test [1] amounted to 75%. The remaining proliferation (% of control), lower = more inhibition in [3] worked out at 6.55%. This compound came in with a parasite growth, % of DMSO control in [4] of 32.3%. Also, the parasite growth remaining, % of DMSO control (lower = more inhibition) in test [5] stood at 95.7%. Further, the parasite growth, % of control (lower = inhibition) in test [6] was determined as 110%. Besides, the cell viability, % of control (lower = more cytotoxic) in test [7] is 255%. In addition, the viability (% of control) in test [8] was 20.4%. Besides, the Potency result in [9] and in test [10] was “inactive” in each case. In addition, the Potency in test [11] is 20.9 µM (active); in test [12], 16.6 µM (active); in test [13], 18.7 µM (active).

Regarding `N#CC[C@H](C1CCCC1)n1cc(-c2ncnc3[nH]ccc23)cn1`, the remaining parasite growth % (stronger effect = lower value) in [1] came to 57.9%. Further, in [3], the remaining proliferation (% of control), lower = more inhibition stood at 18.5%. The parasite growth, % of DMSO control in [4] was 21.5%. In addition, the parasite growth remaining, % of DMSO control (lower = more inhibition) in [5] came to 64.4%. The parasite growth, % of control (lower = inhibition) in test [6] came out at 55.7%. Moreover, in [7], the cell viability, % of control (lower = more cytotoxic) worked out at 230%. Besides, in [8], the viability (% of control) was determined as 56.3%. The Potency entry in test [9] and in test [10] was “inactive” throughout. Besides, the Potency in test [11] was 18.7 µM (active); in test [12], 20.9 µM (active); in [13] it was 16.6 µM (active).

With `O=C(O)[C@@H](c1ccc(OCc2ccc3ccccc3n2)cc1)C1CCCC1`, the remaining parasite growth % (stronger effect = lower value) in test [1] was 114%. The compound further gave an activity, percent of control in [2] of 96.9%. Moreover, the remaining proliferation (% of control), lower = more inhibition in test [3] came to 106%. Further, the parasite growth, % of DMSO control in test [4] came to 90.1%. Also, in test [5], the parasite growth remaining, % of DMSO control (lower = more inhibition) was found to be 102%. Moreover, in test [6], the parasite growth, % of control (lower = inhibition) came to 130%. For the same compound, the cell viability, % of control (lower = more cytotoxic) in test [7] is 125%. Also, the viability (% of control) in test [8] worked out at 73.2%. Further, the Potency in [9] was 16.6 µM (active); in [10] it was 13.2 µM (active). Moreover, the Potency entry in test [11], in test [12], in [13] and in test [14] was “inactive” in each case.

Consider `CCCCCCCc1ccc(CCc2cccc(O)c2C(=O)O)cc1`, for which, in test [1], the remaining parasite growth % (stronger effect = lower value) was 93%. The compound also showed an activity, percent of control in test [2] of 88.3%. In addition, in [3], the remaining proliferation (% of control), lower = more inhibition amounted to 58.6%. The same compound came in with a parasite growth, % of DMSO control in test [4] of 68.8%. In addition, the parasite growth remaining, % of DMSO control (lower = more inhibition) in test [5] came out at 99.9%. For the same compound, in test [6], the parasite growth, % of control (lower = inhibition) was 66.9%. Further, the cell viability, % of control (lower = more cytotoxic) in [7] worked out at 161%. Moreover, the viability (% of control) in test [8] amounted to 66.1%. Moreover, the Potency result in test [9], in test [10] and in test [17] was “inactive” in each case. In addition, the Potency in [11] is 18.7 µM (active); in test [12] it was 16.6 µM (active).

Values taken from PubChem BioAssay (NCATS).
